The text below walks through data of article PMC5540273 (PLoS ONE, 2017).

Each structure is given as a SMILES string.
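Also: KINOMEscan kinase panel screen.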

The subject of this assay is MKNK1. The conditions noted are these: concentration: 1 μM,replicates: in singlicate; n = 1.
`C[C@@H](Oc1cc(-n2cnc3cc(-c4ccncc4)ccc32)sc1C(N)=O)c1ccccc1Cl` [GSK479719]: the “%Inh” value was found to be 0%.
For `COc1cc2c(Nc3ccc(NC(=O)c4ccccc4)cc3)ncnc2cc1OCCCN1CCOCC1` [GSK301329] the value was 0%; for `Cc1cccc(-c2nc(Nc3ccncc3)c3sccc3n2)n1` [GW869641], 0%.
For `Cl.Cl.NC[C@H](CC1CCCCC1)NC(=O)c1ccc(-c2ccnc3[nH]ccc23)s1` [GSK1581428] the value was 66%.
For `Cc1ccc(Nc2ccnc(Nc3ccc4c(c3)CS(=O)(=O)C4)n2)cc1O.Cl` [GW579362] the value was 43%; for `CCOC(=O)N1CCC(n2cnc(-c3ccc(F)cc3)c2-c2ccnc(N)n2)CC1` [SB-219952], 19%; for `CS(=O)(=O)c1cccc(CNc2nc(Nc3ccc4c(c3)[C@@H]3C[C@@H]4CNC3=O)ncc2C(F)(F)F)c1`, 0%.
For the molecule `O=C(Nc1ccc(Oc2ccc3nc(NC(=O)C4CC4)cn3n2)c(F)c1)c1cccn(-c2ccccc2)c1=O`, the “%Inh” value is 20%.
In the case of `Cc1ccc(C(=O)Nc2ccc(Oc3ccc4nc(NC(=O)C5CC5)cn4c3)c(F)c2)c(=O)n1-c1ccccc1` it was 88%.
In the case of `CCN1CCN(CCCC(=O)Nc2n[nH]c3nc(-c4ccc(O)cc4)c(Br)cc23)CC1` [SB-731579] it was 46%; in that of `COC(=O)c1cccc(NC(=O)NC2CCN(c3ccnc(Nc4cc(OC)c(OC)c(OC)c4)n3)C2)c1` (stereo not shown) [GSK1379767], 12%.
In the case of `Cn1cc(-c2cccc3c(N)c(C(N)=O)nnc23)cn1` it was 5%; in that of `Cn1ccc2ncnc(Oc3ccc(NC(=O)Nc4cccc(C(F)(F)F)c4)c(F)c3)c21`, 18%; in that of `COc1cc(Nc2nccc(N3CCC(NC(=O)c4cccc(C#N)c4)C3)n2)cc(OC)c1OC` (stereo not shown) [GSK1379751], 0%.
Take `c1ccc(Oc2ccc(Nc3ccnc4ccc(-c5ccccn5)cc34)cc2)cc1` [GW407034]: the “%Inh” value stood at 0%.
For `C[C@@H](Oc1cc(-n2cnc3cc(-c4cnn(C)c4)ccc32)sc1C(N)=O)c1ccccc1Cl` [GSK580432] the value was 2%; for `FC(F)(F)c1cc(Br)cc(Nc2nccc(-c3cnn4ncccc34)n2)c1` [GW810578], 19%.
Regarding `COc1cccc(CNC(=O)NC2CCN(c3ccnc(Nc4cc(OC)c(OC)c(OC)c4)n3)C2)c1` (stereo not shown) [GSK1379765], the “%Inh” value came out at 21%.
For `Cc1n[nH]c2cc(Nc3ccnc(Nc4cccc(CN5CCOCC5)c4)n3)ccc12` [GW682569] the value was 23%.
For the molecule `O=C(NCC1CC1)c1ccc(-c2cc(C(=O)NC3CC3)ccc2F)cc1` [GW810445], the “%Inh” value was 3%.
On to `Cc1nnc(-c2ccc3occ(-c4ccc(S(C)=O)cc4)c3n2)o1` (stereo not shown), for which the “%Inh” value stood at 0%.
In the case of `COC(=O)c1cccc(NC(=O)NC2CCN(c3ccnc(NCc4ccc(F)cc4)n3)CC2)c1` [GSK1379860] it was 0%; in that of `Cc1cccc2c(-c3ccncc3)c(-c3ccc(F)cc3)nn12.Cl` [GW461487], 1%.
For `O=C(Nc1n[nH]c2cc(-c3ccco3)ccc12)C1CC1` [SB-737447] the value was 0%.
For `CN(c1ccccc1CNc1nc(Nc2ccc3c(c2)CC(=O)N3)ncc1C(F)(F)F)S(C)(=O)=O` the value was 0%; for `CC(=O)Nc1nc2cnc(Nc3cc(NC(=O)c4cccc(CC(C)(C)C#N)c4)ccc3C)nc2s1`, 0%; for `COc1ccc(Nc2nccc(N3CCC(NC(=O)c4cccc(C#N)c4)C3)n2)cc1` (stereo not shown) [GSK1379730], 0%.
As to `CS(=O)c1ccc(-c2coc3ccc(-c4n[nH]c(=O)o4)cc23)cc1` (stereo not shown), the “%Inh” value came out at 9%.
For `CS(=O)(=O)Nc1ccc(-c2ccnc3[nH]ccc23)cc1` [GSK993273] the value was 72%; for `Cn1ccc2ncnc(Oc3ccc(NC(=O)Nc4cnn(C(C)(C)C)c4)c(Cl)c3)c21`, 4%.
In the case of `Cl.c1ccc(Oc2ccc(Nc3ccnc4cc(-c5ccc(CN6CCNCC6)o5)ccc34)cc2)nc1` [GW567142] it was 0%.
For `CSc1nccc(-c2c(-c3ccc(F)cc3)ncn2CCCN2CCOCC2)n1.Cl` [SB-217146] the value was 0%; for `C[C@@H](Oc1cc(-n2cnc3ccc(-c4ccncc4)cc32)sc1C(N)=O)c1ccccc1Cl` [GSK483724], 0%; for `Nc1nccc(-c2ccc3c(N)n[nH]c3c2)n1` [GSK1034945], 11%.
